In PubChem BioAssay (NCATS) one finds Potency data, which are given here for 20 compounds.

Records with an inconclusive call do not appear. A call without a number means that no potency is given here. Active and inactive are the calls of the source. Calls follow the shape of the dose curve; as a rule, active = well fitted curve in either direction with a large enough effect (not every such curve was filed as active); inconclusive = small, poorly fitted or top-dose-only effect, or another doubt; inactive = flat fitted curve, though single readings scatter.
Potency is read from the fitted curve at half-maximal effect.

The assay has as its target Mitogen-activated protein kinase 10 (Mus musculus) (UniProt Q61831). Put plainly: JNK3 AlphaScreen Assay (AID 530).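 Also: kinase came from lysate of stimulated human HepG2 cells.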 Particulars: JNK3 lysate, c-Jun phosphorylation; series mostly up to 25.6 µM. An outline of the steps: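 Pre-activated (IL-1β/TNFα) JNK3 in HepG2 lysates phosphorylates biotin-GST-cJun(1-79), 10 uM ATP; anti-phospho-cJun(Ser73) AlphaScreen read at room temperature, pH 7.6 Tris buffer. Compounds pre-incubated 15 min as titrations.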
`CCc1cc(Cl)c(OC)c(C(=O)NC[C@@H]2CCCN2CC)c1O`: the Potency result is “inactive”.

Take `N=C(N)N1CCc2ccccc2C1`: the Potency result is “inactive”.

Turning to `CCN(CC)CCNc1ccc(CO)c2sc3ccccc3c(=O)c12`, the Potency result was “inactive”.

On to `O=C1C(O)=C(O)C(=O)C(O)=C1O`, for which the Potency result was “inactive”.

Turning to `O=C1C(CCS(=O)c2ccccc2)C(=O)N(c2ccccc2)N1c1ccccc1` (stereo not given), the Potency entry was “inactive”.

On to `Cc1c(-c2ccccc2)oc2c(C(=O)OCCN3CCCCC3)cccc2c1=O`, for which the Potency entry was “inactive”.

For the compound `COc1ccc(C(Cl)=C(c2ccc(OC)cc2)c2ccc(OC)cc2)cc1`, the Potency entry is “inactive”.

As for `C[N+]1(C)CCC(=C(c2ccccc2)c2ccccc2)CC1`, the Potency result is “inactive”.

For `COc1cc(NS(=O)(=O)c2ccc(N)cc2)ncn1`, the Potency entry was “inactive”.

In the case of `NS(=O)(=O)Cc1noc2ccccc12`, the Potency entry is “inactive”.

Turning to `COc1cc(C)nc(-n2nc(C)cc2OC)n1`, the Potency result was “inactive”.

On to `O=C(O)CCC(=O)Nc1ccc(S(=O)(=O)Nc2nccs2)cc1`, for which the Potency result is “inactive”.

In the case of `COc1ccc(C(=O)c2ccccc2O)c(O)c1`, the Potency entry is “inactive”.

As to `CCCCc1cc2ccccc2c(OCCN(C)C)n1`, the Potency result was “inactive”.

As for `CC(C)(C)NC[C@H](O)COc1nsnc1N1CCOCC1`, the Potency entry was “inactive”.

With `CNCCc1ccccn1`, the Potency result is “inactive”.

With `CN1CCc2cccc3c2[C@H]1Cc1ccc(O)c(O)c1-3`, the Potency was 6.31 µM (active).

As to `Cc1cc(-c2ccccc2)nnc1NCCN1CCOCC1`, the Potency result was “inactive”.

Turning to `CCOC(=O)c1ccc(N)cc1`, the Potency entry is “inactive”.

For the compound `NS(=O)(=O)c1cc(C(=O)O)cc(N2CCCC2)c1Oc1ccccc1`, the Potency result was “inactive”.
